In PubChem BioAssay (NCI):
About 83,000 compounds went through this panel and 20% of them were active in at least one assay; those are over-represented in the sample as a whole.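 Plates (96-well) were seeded with cells, treated with compound at one concentration, and incubated for 48 hours before percent growth was determined.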 The source made the active and inactive calls. The calls were made as follows: active = growth percent below 10; inactive = the rest.

System: T-47D breast
Assay: NCI-60 one-dose screen, 48 h (100 = growth as untreated, 0 = no growth, -100 = all killed)
Details: 10 µM unless noted

`Cc1cc(=O)[nH]c(/C(=N/Nc2ccccc2)C(=O)c2ccc(Cl)cc2)n1` was tested. Which growth did it give?
Its growth is 77% (inactive).

With `COc1cc(C2=NN(C=O)C(c3cccc(Nc4ccnc5cc(Cl)ccc45)c3)C2)cc(OC)c1OC` (centres undefined) as the compound, how does the growth read?
The growth was 63.2% (inactive).

For `Cc1cc(C(=O)Nc2ccc3cc(CN4CCOCC4)ccc3n2)c(C)n1-c1ccccc1`, which growth is on record?
The growth was -2.49% (active).

How did the growth turn out when `O=C(Nc1cccc(Cl)c1)Nc1cccc(Cl)c1` was run?
The growth was 19.4% (inactive).

`COc1cc2c(cc1OC)C(=O)/C(=C/c1cccc(OCC(=O)c3ccccc3)c1)C2` was tested. Which growth did it give?
Its growth is 55.2% (inactive).

For `CN(C)c1ccc(-n2nc3ccccc3n2)cc1`, which growth is on record?
Its growth is 78.4% (inactive).

For `N[C@H](CS)C(=O)O`, which growth is on record?
The growth was 103% (inactive).

`CCOc1cc(/C=C/C(=O)C(C(=O)/C=C/c2ccc(OC(=O)CNc3nnc(C)s3)c(OCC)c2)C(=O)CNc2nnc(C)s2)ccc1OC(=O)CNc1nnc(C)s1` was tested. Which growth did it give?
The growth was 68.2% (inactive).

Which growth does the source give for `CC[C@H]1CN2CCc3cc(OC)c(OC)cc3C2C[C@@H]1CC1NCCc2cc(OC)c(OC)cc21` (some centres undefined) here?
Its growth is -15.1% (active).

`COc1ccc(N2CCN(CC(=O)N3CCN(c4nnc(-c5ccc(Cl)cc5)c(-c5ccc(Cl)cc5)n4)CC3)CC2)cc1` was tested. Which growth did it give?
Its growth is 31.6% (inactive).

How did the growth turn out when `O=C(COc1ccc(/C=C2\Oc3ccc4ccccc4c3C2=O)cc1)c1ccc(Cl)cc1` was run?
Its growth is 79.4% (inactive).

For `Cc1nn(-c2nc3ccccc3s2)c(C)c1Oc1ccccc1O`, which growth is on record?
The growth was 87.1% (inactive).

For `CCSc1ncc(Br)c(Sc2nc(N)nc3nc[nH]c23)n1`, which growth is on record?
The growth was 29.9% (inactive).

With `COc1ccc(C2=NN(C=O)C(c3cccc(Nc4ccnc5cc(Cl)ccc45)c3)C2)cc1` (centres undefined) as the compound, how does the growth read?
The growth was 25.1% (inactive).
